# Measurements as given in the OligoGym collection.
# Biological target: ZNF548
# Experiment: pooled miR-30 sensor sort-seq; sequence = guide strand
# Settings: shRNA
# Note: reference of the scale not given here.
row,Sequence,sensor-assay potency score (higher = more potent)
1,TCAACAAATGAATAGCTGCAGG,-0.782
2,ATTCATAAGACCTTTCTCCTGT,0.892
3,TTTCTGGTGATGAACCAGGTGA,-0.687
4,TTATAAGGTCTTTCTCCGGTGT,-0.00393
5,TTCTCTGTCCTCTGTGTCCCTG,-0.777
6,TTGTAACCTCTGACACTCCTAC,-0.158
7,TTCACTAGTGTGAACTGTCTGA,0.39

# Biological target: ZNF550
# Experiment: as above
# Settings: shRNA
row,Sequence,sensor-assay potency score (higher = more potent)
1,TTTCATTCCAGTGTGAACCCTC,0.423
2,TTGAGCTCTGGCTAAAGGCTTT,-0.685
3,TTCATGGAGAACATCTGCTGAT,0.0411
4,TCTGTCACCTAGTGAAACCAGA,-0.609
5,TGCTGCATGAGGTACGACCTGC,-0.586
6,ATTCATGGAGAACATCTGCTGA,-0.38
7,TTCGACATTGACTACACTCATA,-1.1
8,ATGAGTTCTGAGCTGCATCTGA,-0.453
9,TTGTGGAGGTCTGTCTCCGGTG,-1.27
10,TTTACCTTTCTGCATTTCCAAA,-1.66
11,TGCTGTATGAGTTCTGAGCTGC,0.178
12,TTGAGGTTGAAGATTCCAGAGT,-1.04

# Biological target: ZNF583
# Experiment: as above
# Settings: shRNA
row,Sequence,sensor-assay potency score (higher = more potent)
1,TATAACTAAGATGTCTTGCTCC,0.322
2,TATATCAAAGATTGTATCCTGG,0.513
3,TTCGGTAACTTTTCTTTTGTGG,0.115
4,TTTCTTTTCTACATAGACTTTC,-0.596
5,TTTTACATTCTTTACACTGATA,-0.826
6,TTTCTTTTGTGGTTCATGCTTA,0.129
7,TTTTCTACATAGACTTTCCTAT,-0.369
8,TTGACTAAGATGTACCTCTTGA,0.141
9,TTCTTCATATGTCTCTTGCTTT,-0.61
10,TTCTCCAACATCACTTTCCTGT,0.0692
11,TTTTTTACATTCTTTACACTGA,0.132
12,TACCTCTTGACTTCCCAGCTGG,0.168

# Biological target: ZNF592
# Experiment: as above
# Settings: shRNA
row,Sequence,sensor-assay potency score (higher = more potent)
1,TTGTCCTCTGGAAATGTGCAGC,-0.92
2,TTGAAGACCATTTCACAGGAGC,-0.241
3,TGATGCAGCAACACTGTGGGGG,0.194
4,TTGAACTCCAAAGCTTCCCCGA,-0.465
5,ATTCTCTCTAGTCTCCATGGGC,-0.404
6,TTTGTCATGCTCTCGTCCCCTT,-0.419
7,TTGTTGAAGACCATTTCACAGG,-0.934
8,TAATGTGGTCTTTCTCCGCTTC,-0.0177
9,TTAGTGACACTAGCCACTCTTT,-0.994
